From PubChem BioAssay
Hits are enriched below; roughly 4.6% of the tested compounds scored in any of these assays.
NR3A LBD binder = modulates the human NR3A ligand-binding domain | NR3A LBD differential scanning fluorimetry, Tm shift; 0% = protein alone, 100% = glycine-bound protein | Tm shift relative to glycine control, % at 25 µM | 340,000 tested, 2.5% active | AID 1259313;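 active = melting temperature shift of at least 10% of the positive control shift, at one fixed dose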
proKLK7 act = activates the human kallikrein-7 zymogen; purified proKLK7, EDANS-DABCYL substrate fluorescence; 100% is mature enzyme control, 0% vehicle; activation, % at 7 µM; 370,000 tested, 0.9% active; AID 652039;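 active = activation above the mean of all tested compounds plus 3 SD, computed per campaign excluding outliers beyond control limits, cut at about 13% in these data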
FAS-TE inh = FAS thioesterase (human) inhibition; P49327; recombinant FAS-TE, OMFH fluorogenic substrate, fluorescence endpoint; inhibition, % at 15 µM; 360,000 tested, 0.67% active; AID 602261;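 active = compounds whose normalised, plate-corrected inhibition of enzyme fluorescence in the single-dose primary screen is 50% or more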
ADAM17 inh = inhibitors of human ADAM17; AID 720648; recombinant ADAM17, EDANS/DABCYL FRET peptide cleavage; P78536; inhibition, % at 6.95 µM; 370,000 tested, 0.83% active;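 active = inhibition above the mean of compounds lying between control limits plus 3 SD, set per campaign, cut at about 8.5% in these data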
ADAM10 inh = inhibits human ADAM10 | recombinant ADAM10, EDANS/DABCYL FRET peptide cleavage, 3 h | 370,000 tested, 0.62% active | O14672 | inhibition, % at 7 µM;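 active = inhibition above a per-campaign cutoff equal to the mean of compounds falling between control-based bounds plus 3 SD, cut at about 20% in these data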
Target sequence (O14672 214-748 limits assumed): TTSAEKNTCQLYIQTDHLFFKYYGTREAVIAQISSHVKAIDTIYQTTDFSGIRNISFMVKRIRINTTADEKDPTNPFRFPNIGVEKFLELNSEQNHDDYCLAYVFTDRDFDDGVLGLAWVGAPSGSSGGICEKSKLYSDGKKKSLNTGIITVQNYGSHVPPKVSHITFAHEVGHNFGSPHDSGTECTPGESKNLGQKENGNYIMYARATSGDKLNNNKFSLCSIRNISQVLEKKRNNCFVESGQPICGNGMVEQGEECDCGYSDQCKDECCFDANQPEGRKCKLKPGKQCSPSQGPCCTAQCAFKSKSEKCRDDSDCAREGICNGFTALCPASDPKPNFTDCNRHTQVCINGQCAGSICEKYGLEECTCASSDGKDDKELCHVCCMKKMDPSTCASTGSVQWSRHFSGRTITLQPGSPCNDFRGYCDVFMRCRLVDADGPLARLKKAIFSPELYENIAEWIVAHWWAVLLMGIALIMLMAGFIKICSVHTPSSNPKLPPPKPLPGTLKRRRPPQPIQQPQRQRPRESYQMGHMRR
KLK7 act conf = confirmation of human kallikrein-7 zymogen activators | shares compounds with proKLK7 act | purified proKLK7, EDANS-DABCYL substrate fluorescence; scaled: vehicle 0, mature enzyme 100 | activation, % at 7 µM | 3,200 tested, 68% active | AID 686949;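 active = activation, as change over the incubation, above the mean of all tested compounds plus 3 SD, cut at about 13% in these data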
EDANS-DABCYL int = counter-screen for kallikrein-7 activators: EDANS-DABCYL optical interference | shares compounds with proKLK7 act | EDANS-DABCYL substrate fluorescence interference, no enzyme, 4 h; solvent 0%, active enzyme control 100% | activation, % at 7 µM | 3,200 tested, 80% active | AID 686952;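 active = activation above the all-compound mean plus 3 SD, ignoring values outside control-based bounds, cut at about 4.8% in these data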;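 also: value is the 4 h activation minus the activation read at time zero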
EDANS interf = EDANS fluorescence interference in dose response, no enzyme; shares compounds with proKLK7 act; EDANS-DABCYL peptide fluorescence interference; EC50, µM; 250 tested, 20% active; AID 720493;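 active = compounds that raise the fluorescence signal in this interference counterscreen, with EC50 at or below 10 µM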;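 also: intact quenched peptide substrate alone read at 355 nm excitation and 520 nm emission; signal is fluorescence gain from T0 to T4 after four hours at room temperature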
Numbers stand for hits; . = inactive; / = no result shown.

SMILES	NR3A LBD binder	proKLK7 act	FAS-TE inh	ADAM17 inh	ADAM10 inh	KLK7 act conf	EDANS-DABCYL int	others
COc1ccc(C)cc1NC(=O)Cc1csc(NC(=O)Nc2ccccc2OC)n1	/	.	.	.	.	/	/
O=C(Cc1cc(=O)oc2cc(O)ccc12)N[C@@H](Cc1c[nH]c2ccccc12)C(=O)O	.	16	.	.	.	91	90
COC(=O)Cc1cc(=O)oc2cc(O)ccc12	.	50	.	.	.	75	69
CN(C)CCCNC(=O)c1cccc(-c2cnc3cccnn23)c1	/	54.1	.	.	.	59.8	61.9
COc1ccc(-c2cc(C(=O)NCCN3CCOCC3)c3ccccc3n2)cc1	.	14.8	.	.	.	.	.
COc1ccc2oc(C(=O)Nc3nnc(C)s3)c(C)c2c1	.	21	.	.	.	.	.
COc1ccc(N2CCN(CCCNC(=O)CCOC(C)(C)C)CC2)cc1	/	.	/	.	.	/	/
CNNC(=S)Nc1cccc(C(F)(F)F)c1	.	.	.	.	.	/	/
CCCCCN(C(=O)Cc1c(C)n(CCCCC)c2ccccc12)c1ccc(Oc2cccnc2)c(C)c1	/	.	/	.	.	/	/
O=S1(=O)c2ccc(N3CCCC3)cc2Oc2ccccc2CN1Cc1cn(Cc2ccccc2C(F)(F)F)nn1	/	.	/	.	.	/	/
Nc1nc2nc(-c3ccc(F)cc3)cc(C(F)(F)F)n2n1	.	23.7	.	.	.	17.3	15.7
Oc1c(Cl)cc(Cl)cc1C1=NNC(c2ccc(Cl)cc2)C1 (stereo not given)	.	/	.	/	/	/	/
CN(C)c1ccc(-c2cccc3nccn23)cc1	/	40.0	.	.	.	70.1	59.9	EDANS interf=.
Cc1cc(=O)oc2cc(O)ccc12	.	99	.	.	.	63	64
CCN(CC)Cc1c(O)ccc2c(-c3ccccc3)cc(=O)oc12	.	22.2	.	.	.	23.4	28.6
CCCCOc1ccc(N2C(=O)CC(N(O)c3ccccc3)C2=O)cc1 (stereo not given)	.	32.9	.	.	.	35.7	33.3
Nc1ccc(Cl)cc1C(=O)OCC(=O)NC1CCS(=O)(=O)C1 (stereo not given)	.	14	.	.	.	23	19	EDANS interf=.
COc1ccc(COc2cc(-c3cccc(OC)c3)nc3ccc(NC(C)=O)cc23)cc1	.	18	.	.	.	.	.
COc1cc2cc(C(=O)N3CCN(Cc4ccc5c(c4)OCO5)CC3)c(=O)oc2cc1OC	.	61	.	.	.	68	73
Cc1ccc(/C=C2/Sc3ccccc3N(CC(=O)NCC3CCCO3)C2=O)cc1 (stereo not given)	.	/	.	/	/	/	/
Cc1cc(=O)oc2cc(O)cc(OCc3ccccc3)c12	.	35	.	.	.	66	78
Nc1[nH]c(C(=O)c2ccccc2)c(-c2ccc3ccccc3c2)c1C(=O)NCc1cccc2ccccc12	/	.	/	.	.	/	/
CC1Cc2ccccc2N1C(=O)c1cc2c(=O)n3ccccc3nc2n1C (stereo not given)	.	.	.	.	.	/	/
Cc1ccc(/C=C2/NC(=O)N(Cc3ccccc3)C2=O)s1	.	17	.	.	.	.	.
O=C(Nc1cnn(Cc2ccc(F)cc2)c1)c1cnccn1	.	.	.	.	.	/	/
SMILES	NR3A LBD binder	proKLK7 act	FAS-TE inh	ADAM17 inh	ADAM10 inh	KLK7 act conf	EDANS-DABCYL int	others
Cc1cc(C(=O)NNC(=S)NCC(C)C)no1	.	.	.	.	.	/	/
CC(=O)c1c2c3c(cccc3n(C)c1=O)C(=O)c1ccccc1-2	.	/	/	/	/	/	/
O=C(Nc1ccc(N2CCCC2)cc1)c1cc(Cl)ccc1Cl	.	.	.	.	.	/	/
CN1C(=O)c2cc(NC(=O)Nc3ccccc3)ccc2OC[C@H]2O[C@@H](CC(=O)NC3CCC3)CC[C@@H]21	/	.	/	.	.	/	/
O=C(Nc1cc(C(F)(F)F)ccc1Cl)C(Sc1nnc(-c2cccs2)o1)c1ccccc1 (stereo not given)	.	.	.	.	.	/	/
COCCCn1c(C(=O)NCCN2CCOCC2)cc2c(=O)n3ccccc3nc21	.	82.6	.	.	.	71.7	75.3
C(=N/N1CCN(c2ccccc2)CC1)/c1ccco1	/	.	/	.	.	/	/
O=c1c2ccccc2oc2cc(NCCCn3ccnc3)ccc12	.	63	.	.	.	66	60
O=C(O)c1ccccc1S(=O)(=O)NCC(O)COC1CCCCC1 (stereo not given)	.	.	.	.	.	/	/
Cc1ccc2nc(NC(=O)c3ccc4ncsc4c3)sc2c1	18	15	.	.	.	15	6.8	EDANS interf=.
Cc1cc(=O)oc2cc(OC(=O)C3CCN(C(=O)c4ccc(F)cc4)CC3)ccc12	.	14	.	.	.	427	378
Cc1cccc(/C=N/NC(=O)c2cc(-c3cccnc3)nc3ccccc23)c1	.	.	.	.	.	/	/
CC(=O)Oc1ccc2c(C)cc(=O)[nH]c2c1	.	179	.	.	.	343	302
Clc1ccc2c(c1)c1ccccc1n2CN1CCOCC1	.	.	.	.	.	/	/
CC(C)Oc1ccc2c3c(c(=O)oc2c1)CCC3	.	.	.	.	.	/	/
CCOC(=O)N1CC=C2C(C#N)=C(N)C(C#N)(C#N)[C@H](c3cccs3)C2C1 (stereo not given in full)	.	.	.	.	.	/	/
Cc1cc(C)n(CC(=O)c2ccc(Br)cc2)c(=O)c1C#N	.	.	.	.	.	/	/
COc1ccc2nc(-c3ccc(Cl)cc3)cc(C(=O)O)c2c1	.	25	.	.	.	27	44
Cc1cc(=O)oc2c3c(cc(OCC(=O)NCc4ccncc4)c12)OC(C)(C)CC3	.	23.2	.	.	.	36.6	.	EDANS interf=.
O=C1CC(O)(C(F)(F)F)Oc2c1ccc1ccccc21 (stereo not given)	.	53.5	.	.	.	.	5.3
COc1cc(OC)cc(C(=O)NCC2CCN(C(=O)C(=O)c3cccs3)CC2)c1	/	.	/	.	.	/	/
O=S1(=O)CCN(Cc2ccc(Cl)c(Cl)c2)CC1	.	.	.	.	.	/	/
COc1cc2c(cc1OC)CN(CCC(C)c1ccc(Cl)cc1)CC2 (stereo not given)	.	20.9	.	.	.	148.0	144.9
CC(C)(C)c1ccc(-c2ccc3c(c2)S(=O)(=O)c2ccccc2C3=O)cc1	.	.	.	.	.	/	/
COC(=O)[C@]1(CNC(C)=O)CC(=O)N(C)[C@@H]1c1ccccc1	/	.	/	.	.	/	/
COc1ccc(OC)c(/C=N/NC(=O)CN2CCSCC2)c1	.	24.4	.	.	.	56.0	46.8	EDANS interf=.
CNC(=S)NNC(=O)c1sc(-c2cc(C)on2)nc1C	.	21	.	.	.	34	37
CC(=O)Nc1ccc(S(=O)(=O)Nc2ccccc2C(=O)N2CCCC2)cc1	.	.	.	.	.	/	/
O=C(Nc1ccc(OCC(F)(F)C(F)F)cc1)c1ccncc1	.	.	.	.	.	/	/
CCOC(=O)c1nc2nc(-c3cccs3)cc(C(F)(F)F)n2n1	.	61.6	.	.	.	65.1	61.5
